Laboratory results as given in PubChem BioAssay.
“And” between values parts separate entries of the source, which are not always exact repeats. Equal values may be shown once. The source made the active and inactive calls. The rule behind the calls is not given here.

Test: circadian clock period modulators, cell-based, LOPAC library, luminescence reporter (AID 2774);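 note: values are relative to mean of DMSO wells on each plate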
Conditions: circadian reporter cells, at 7 µM, actives lie on both sides

Period change, active:
CCC(CO)Nc1nc(NCc2ccccc2)c2ncn(C(C)C)c2n1 (stereo not drawn) 1.22 h

Period change, inactive:
NC(N)=NCc1cccc(I)c1 0.01 h
O=C(O)CNC(=O)C(CS)Cc1ccccc1 (stereo not drawn) -0.18 h
CC(C)(C)[C@]1(O)CCN2C[C@H]3c4ccccc4CCc4cccc(c43)[C@@H]2C1 0.045 h and 0.1 h
COc1ccc(C(=O)NCc2cccnc2)cc1C(=O)NCc1cccnc1 -0.05 h
COc1ccc(-c2ccc(N)[n+](CCCC(=O)O)n2)cc1 0.235 h
COc1ccccc1N1CCN(CCCCNC(=O)c2ccc3ccccc3c2)CC1 0.185 h
CC(C)NC[C@H](O)c1ccc(O)c(O)c1 0.03 h
